About 83,000 compounds went through this panel and 20% of them were active in at least one assay; those are over-represented in the sample as a whole.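 How to read the values: 0–100, growth inhibition (40 = 60% inhibited); 0, no net growth; -100 to 0, cell death (-40 = 40% of starting cells died; -100 = all dead).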 Unmarked numbers belong to inactive results. Calls of active or inactive are those of the source. Rule for the calls: active = growth percent below 10; inactive = the rest.
Key:
Assay in all cases: NCI-60 one-dose screen, 48 h (100 = growth as untreated, 0 = no growth, -100 = all killed)
Conditions in all cases: 10 µM
T-47D breast = tested on: T-47D breast
MDA-MB-435 melanoma = tested on: MDA-MB-435 melanoma
SW-620 colon = tested on: SW-620 colon
MCF7 breast = tested on: MCF7 breast
HCT-116 colon = tested on: HCT-116 colon
HCC-2998 colon = tested on: HCC-2998 colon
KM12 colon = tested on: KM12 colon
BT-549 breast = tested on: BT-549 breast

Row | Compound | growth (T-47D breast) | growth (MDA-MB-435 melanoma) | growth (SW-620 colon) | growth (MCF7 breast) | growth (HCT-116 colon) | growth (HCC-2998 colon) | growth (KM12 colon) | growth (BT-549 breast)
1 | CCc1c(C(=O)NCc2c(O)ccc3cccc(O)c23)[nH]c(C)c1C(C)=O | 9.15% (active) | 35.1% | 68.7% | 11.6% | 42.3% | 47.9% | 31.2% | 
2 | COC(=O)C1(C(=O)OC)C2C(=O)C3C(C21)C3(C(=O)OC(C)(C)C)C(=O)OC(C)(C)C (stereo unspecified) | 102% | 99.9% | 106% | 103% | 101% | 112% | 112% | 
3 | Fc1cc(-c2ncc(-c3cc(F)c(F)c(F)c3)c(NC3CCCCCC3)n2)cc(F)c1F | 102% | 96.8% | 96.9% | 90.8% |  | 127% | 101% | 103%
4 | O=NN(CCCl)C(=O)Nc1ccc(NC(=O)N(CCCl)N=O)cc1 | 102% | 90.3% | 66.1% | 86.4% |  | 105% | 103% | 85.2%
5 | C=CCOc1ccc2c(c1)CC=C1[C@@H]2CC[C@]2(C)C(=O)/C(=N/O)C[C@@H]12 | 87.8% | 72.6% | 79.6% |  | 66.8% | 74.8% | 57.9% | 89.1%
6 | COc1cc2ccnc(C=O)c2cc1OC | 60.7% | 31.1% | 30.2% | 23.8% |  | 104% | 92.1% | 56.3%
7 | C[C@@H]1N=C(c2ccc(Br)cc2)Nc2nc3ccccn3c2C1=O | 67.2% | -13% (active) | 38% | 20.9% |  | 69% | 29.6% | 49.3%
8 | CCOC(=O)c1sc(NC(=O)c2cc(OC)c(OC)c(OC)c2)nc1C | 118% | 102% | 98.1% | 87.5% | 111% | 57.4% | 99.3% | 
9 | COc1ccc(-c2cn[nH]c2-c2cc(OC)c(OC)c(OC)c2)cc1 | 45.6% | -19% (active) | 20.5% | 5.37% (active) | 0.33% (active) | 6.62% (active) | 4.39% (active) | 
10 | COc1ccc(NC(=O)CCn2cnc3c(cc(-c4ccccc4)n3-c3ccccc3)c2=O)cc1 | 90.8% | 96% |  | 83.3% | 91.4% | 96.3% | 110% | 92.2%
11 | COCCOC(=O)NC(=O)Nc1ccc(/C(=N/O)c2ccc(Cl)cc2)cc1 | 62.5% | 3.81% (active) | 29% | 14.3% |  | -1.35% (active) | 11.7% | 50.9%
12 | O=[N+]([O-])c1ccc(-c2nc(-c3ccccc3)c(-c3ccccc3)n2-c2ccccc2)cc1 | 21.6% | 36.5% | 48.8% | 19.6% | 33.2% | -36.9% (active) | 37% | 
13 | CC(=O)Nc1nc(C)c(C(=O)N/N=C/c2cccn2C)s1 | 121% | 104% | 102% | 87.5% | 111% | 70.8% | 105% | 
14 | O/N=C1\CCC2CCCCC2C1 (stereo unspecified) | 94% | 104% | 109% | 93% | 103% | 106% | 106% | 
15 | CCN1CCOC1C(C)C (stereo unspecified) | 101% | 105% |  | 101% | 102% | 101% | 109% | 108%
16 | CC(=O)Nc1ccc(Sc2ccc(NC(C)=O)cc2)cc1 | 70.6% | 104% | 104% | 97.7% | 98.5% | 97.2% | 96.5% | 
17 | O=[N+]([O-])c1ccc2c(c1)Cc1cc(I)ccc1-2 | 105% | 98.1% |  | 85% | 96.2% | 103% | 105% | 94.2%
18 | O=C(N/N=C\c1cc(Cl)ccc1O)c1ccncc1 | 30.1% | 89.4% | 64.7% | 14.6% | 24.6% | 45.2% | 53.6% | 
19 | COc1c(C)c(C)c(OC)c2c1[nH]c(=O)c1c3cccnc3cn21 | 94.9% | 110% | 99.3% | 88.5% |  | 120% | 106% | 124%
20 | CC(Oc1ccc(Cl)cc1)c1ccccc1 (stereo unspecified) | 95.7% | 101% | 96.4% | 102% | 98.9% | 115% | 103% | 
21 | COc1cc(/C=C/C(=O)c2cc(-c3ccc(F)cc3)ccc2O)cc(OC)c1OC | 42.1% | 70.7% | 80.9% | 68.6% | 60% | 93.1% | 86% | 
22 | COc1ccc(-c2[nH]ncc2-c2cc(OC)c(OC)c(OC)c2)cc1 | 58.1% | -48% (active) | 23.6% | 6.61% (active) |  | -3.98% (active) | -8.7% (active) | -6.65% (active)
23 | Cc1ccc(-c2cc(C(=O)Nc3ccc(S(=O)(=O)N4CCCCC4)cc3)[nH]n2)c(O)c1 | 33.8% | 61.3% |  | 46.8% | 43.5% | 68.8% | 45.1% | 67.4%
24 | COc1cc(C(=O)n2nc(N)c3c(C)cc(C)nc32)cc(OC)c1OC | 98.5% | -12.7% (active) | 31.5% | 45.3% | 70.2% | 95.6% |  | 
25 | Nc1nc2c(nnn2C2CC(O)C(CO)O2)c(=O)[nH]1 (stereo unspecified) | 49.8% | 41.1% | 33.1% | 37.4% | 49.5% | 51.3% | 44.7% | 
26 | CCCCCCCCCCCCCCCC(=O)N1CCN(C)CC1 | 74.3% | 59.8% | 90% | 85% |  | 81.8% | 76.2% | 83.1%
